Data as given in the supplement of paper PMC13380429.
Unmarked numbers belong to inactive results.

Test system: Vero E6 infected with SARS-CoV-2
Test: inhibition of SARS-CoV-2 cytopathic effect; higher = more antiviral protection, active = above 15
Settings: 48 h

| Compound | inhibition of SARS-CoV-2 cytopathic effect (1 nM) [%] | inhibition of SARS-CoV-2 cytopathic effect (8.33 nM) [%] | inhibition of SARS-CoV-2 cytopathic effect (100 nM) [%] | inhibition of SARS-CoV-2 cytopathic effect (833.33 nM) | inhibition of SARS-CoV-2 cytopathic effect (10000 nM) |
| --- | --- | --- | --- | --- | --- |
| CCN(CC)CCOc1ccc(/C(=C(\Cl)c2ccccc2)c2ccccc2)cc1 [clomifene] | 0.1 | 1.97 | 2.27 | 3.88% | 21.1% (active) |
| O=C(Oc1cccc2cccnc12)c1ccccc1 [benzoxiquine] | 1.28 | 1.56 | -0.45 | -1.05% | -3.29% |
| Clc1ccc(C2=CCC[C@H]3CC[C@@H]2N3)cn1 | -2.02 | 2.33 | -0.54 | 0.15% | -1.94% |
| Cc1ccc(C23CNCC2C3)cc1 (stereo not given) [bicifadine] | 0.67 | -0.49 | 0.91 | -1.53% | -0.3% |
| NCCc1c[nH]c2ccc(C(N)=O)cc12 [5-carboxamidotryptamine] | 2.2 | 0.54 | 3.52 | 15.1% (active) | 1.89% |
| CC(=O)OCC(=O)[C@@]1(O)CC[C@H]2[C@@H]3CCC4=CC(=O)C=C[C@]4(C)[C@@]3(F)[C@@H](O)C[C@@]21C [isoflupredone-acetate] | 2.83 | 2.61 | 0.09 | 1.17% | 1.02% |
| N#Cc1cc2c(OCC(O)CN3CCN(C(c4ccccc4)c4ccccc4)CC3)cccc2[nH]1 (stereo not given) | 0.5 | -0.23 | 0.3 | 4.21% | -2.26% |
| CN(C)CC/C=C1/c2ccccc2COc2ccccc21 [doxepin] | -0.79 | 1.36 | 1.85 | -1.94% | -2.1% |
| Cc1n[nH]c2ccc(-c3cncc(OC[C@@H](N)Cc4ccccc4)c3)cc12 | 1.18 | 0.14 | 4.58 | 4.63% | -13.2% |
| CC(C)(C)c1ccc(S(=O)(=O)/C=C/C#N)cc1 | 2.15 | 0.27 | 0.24 | 5.32% | -2.36% |
| CN1Cc2c(C(=O)OC(C)(C)C)ncn2-c2ccsc2C1=O | 2.57 | 3.55 | 1.79 | 1.66% | -0.64% |
| Cn1cc(C(=O)c2cccc3ccccc23)cc1C(=O)O [napirimus] | -0.4 | -1.83 | 0.36 | -1.9% | 1.11% |
| COc1cc2cc(c1Cl)N(C)C(=O)C[C@H](OC(=O)C(C)C)[C@]1(C)O[C@@H]1[C@H](C)[C@@H]1C[C@@](O)(NC(=O)O1)[C@H](OC)/C=C/C=C(\C)C2 [ansamitocin-p-3] | 2.87 | -1.3 | -3.14 | -0.53% | 0.75% |
| N[C@@H](CC(=O)Nc1ccc(Oc2cc(F)c(F)cc2Br)cc1)C(=O)O | -3.45 | -0.99 | -1.17 | -3.56% | 6.38% |
| COC(=O)c1cc(OC)c2c(c1-c1c(CO)cc(OC)c3c1OCO3)OCO2 [bicyclol] | -2.07 | 1.38 | -0.88 | -0.4% | -3.03% |
| COc1cc(Br)c(Nc2nc(-c3c(C)nc4ncccn34)cs2)c(Br)c1 | -0.04 | 0.45 | 1.74 | -3.16% | 10.6% |
| C=CC(=O)Nc1cccc(Nc2nc(Nc3ccc(NC4CN(CCF)C4)cc3OC)ncc2C(F)(F)F)c1 | 0.89 | 1.87 | 7.9 | -5.81% | -24.6% |
| O=C(NCCO)c1cc(C(=O)NCCO)cc(C(=O)NCCO)c1 | -0.77 | -1.01 | -1.2 | -1.25% | 0.61% |
| C=CCN1CC[C@]2(C)c3cc(O)ccc3C[C@H]1[C@H]2C | 1.28 | 1.94 | -1.86 | 0.86% | 1.02% |
| Cc1c(NC(=O)N2CCOCC2)ccc2c1c1ccccc1n2C(C)C | 0.94 | -0.34 | -2.07 | 2.48% | 0.62% |

| Compound | inhibition of SARS-CoV-2 cytopathic effect (1 nM) [%] | inhibition of SARS-CoV-2 cytopathic effect (8.33 nM) [%] | inhibition of SARS-CoV-2 cytopathic effect (100 nM) [%] | inhibition of SARS-CoV-2 cytopathic effect (833.33 nM) | inhibition of SARS-CoV-2 cytopathic effect (10000 nM) |
| --- | --- | --- | --- | --- | --- |
| CNC(=O)c1cc2c(cn1)[nH]c1ccccc12 | 1.51 | -0.17 | 1.17 | -0.08% | 1.58% |
| CC(C)(C)NCC(O)c1ccccc1Cl (stereo not given) [tulobuterol] | 2.01 | 1.33 | -0.63 | -10.6% | 2% |
| N.N.O=C([O-])C[O-].[Pt+2] [nedaplatin] | -3.28 | -2.76 | -0.64 | -1.21% | -2.85% |
| NC[C@@H]1CC[C@@H](N)[C@@H](O[C@H]2[C@H](O)[C@@H](O[C@H]3O[C@H](CO)[C@@H](O)[C@H](N)[C@H]3O)[C@H](N)C[C@@H]2N)O1 [dibekacin] | 5.18 | -1.26 | 1.67 | 2% | 1.51% |
| CCc1ccc(OCc2ccccc2C(=O)Nc2ccc3nc(C)cc(N)c3c2)cc1 | 0.87 | 3.61 | 2.46 | 1.94% | -28.4% |
| N#Cc1nn(-c2c(Cl)cc(C(F)(F)F)cc2Cl)c(N)c1[S+]([O-])C(F)(F)F (stereo not given) [fipronil] | 0.34 | 3.14 | 1.21 | 3.8% | 3.66% |
| CC(C)(C)C(=O)OCC(=O)[C@H]1CC[C@H]2[C@@H]3CCC4=CC(=O)CC[C@]4(C)[C@H]3CC[C@]12C [desoxycorticosterone-pivalate] | -1.6 | 0.71 | -0.4 | -0.12% | 0.98% |
| CNC[C@H](O)c1ccc(O)c(O)c1 [epinephrine] | 3.04 | 3.04 | -1.01 | 0.24% | -0.94% |
| Cc1occc(=O)c1[O-].Cc1occc(=O)c1[O-].[O]=[V+2] [bis(maltolato)oxovanadium(IV)] | 1.28 | 1.37 | 0.44 | -2.57% | -1.02% |
| COc1cc2c(Nc3ccc(Cl)c(Cl)c3F)ncnc2cc1OC[C@@H]1C[C@@H]2CN(C)C[C@@H]2C1 | -2.06 | -2.66 | -5.42 | -14.7% | -22.4% |
| Cc1cc2c(s1)Nc1ccccc1N=C2N1CCN(C)CC1 [olanzapine] | -1.67 | -2.18 | -0.41 | 8.51% | 1.41% |
| CO[C@H]1/C=C/O[C@@]2(C)Oc3c(C)c(O)c4c(O)c(c5c(nc6cc(C)ccn65)c4c3C2=O)NC(=O)/C(C)=C\C=C\[C@H](C)[C@H](O)[C@@H](C)[C@@H](O)[C@@H](C)[C@H](OC(C)=O)[C@@H]1C [rifaximin] | 0.71 | -2.16 | -0.03 | -3.72% | -3.3% |
| O=C1NS(=O)(=O)c2ccccc21 [saccharin] | 0.13 | -1.09 | 0.17 | -0.12% | -2.82% |
| CC(C)S(=O)(=O)NC[C@H](C)c1ccc(-c2ccc(CCNS(C)(=O)=O)cc2)cc1 [mibampator] | -0.11 | -1.29 | -1.07 | 1.62% | 4.07% |
| Cc1cc(CN2CCN(c3c(Br)cnc4nc(-c5ccc(N6CCN(C)CC6)cc5)[nH]c34)CC2)no1 | -1.63 | -1.4 | -0.54 | -5% | -6.41% |
| CN(Cc1ccccc1)C(=O)[C@H](Cc1ccc2ccccc2c1)NC(=O)[C@@H]1CCCN1C(=O)Nc1ccccc1[N+](=O)[O-] | -0.58 | 2.06 | 3.45 | 5.13% | 1.31% |
| CCCC[C@@H](NC(=O)[C@@H](Cc1cn(C(=O)OC)c2ccccc12)NC(=O)[C@H](CC(C)(C)C)NC(=O)N1[C@H](C)CCC[C@@H]1C)C(=O)O | 1.03 | 2.89 | 1.32 | -1.6% | 1.29% |
| CN(C)C(=O)COC(=O)Cc1ccc(OC(=O)c2ccc(NC(=N)N)cc2)cc1 [camostat-mesilate] | 3.69 | -0.38 | 1.74 | 1.93% | -2.24% |
| CC(NC(C)(C)C)C(=O)c1cccc(Cl)c1 (stereo not given) [bupropion] | 1.88 | 2.11 | -0.69 | -0.93% | -2.06% |
